Experimental data published in PubChem BioAssay (NCI).
Compounds without any hit were thinned out: in the full panel of roughly 83,000, 20% have a hit.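 Method: cells in 96-well plates; compound added at one concentration; 48 h incubation; percent growth measured; values under 10 scored active.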 A number with no mark means an inactive call. The source made the active and inactive calls.

system: NCI-H522 lung; experiment: NCI-60 one-dose screen, 48 h (100 = growth as untreated, 0 = no growth, -100 = all killed); settings: 10 µM

Row | Compound | growth
1 | COc1cc(C2CC(=O)Nc3c2c(C)nn3-c2nc3ccccc3[nH]2)cc(OC)c1O (stereo not drawn) | 64.8%
2 | CCCCC(CC#N)(CCC)CCC | 97.5%
3 | COc1cc(C)c2sc3ccccc3c(=O)c2c1NCCN(C)C | 80.1%
4 | O=C(CCl)N1c2ccccc2Sc2ccc3ccccc3c21 | -81.1% (active)
5 | CCOC(=O)Nc1ccc2c(c1)C(=O)N(CC)c1ccccc1O2 | -39% (active)
6 | COc1ccc(/C=C(\c2cc(OC)c(OC)c(OC)c2)c2nnc(-c3cccs3)o2)cc1 | 43.7%
7 | COc1ccc(-c2cc(/C=C/C(=O)c3ccc(N)cc3)[nH]n2)cc1OC | 24.7%
8 | CCCCCCCCCCSC(=N)N (tested in a mixture with another compound) | 53.7%
9 | CC(=O)CS(C)(=O)=O | 93.7%
10 | Nc1ccc2c(c1)Cc1cc(N)c(Cl)cc1-2 | 92.2%
11 | CCOC(=O)c1cc(-c2ccccc2)nc(N)n1 | 95.5%
12 | CCCOCC(O)CNCCN (stereo not drawn) | 102%
13 | O=C(Nc1ccc(OCc2nnc(-c3ccccc3)o2)c(F)c1)Nc1ccc(Cl)c(Cl)c1 | 35%
14 | Cc1[nH]nc2c(=S)[nH]c(=O)[nH]c12 | 98.7%
15 | CCC(OC(=O)CC(C)C)c1ccccc1 (stereo not drawn) | 71.8%
16 | C/C=C\COc1cc(C)c(Cl)cc1Cl | 119%
17 | CC(=O)N(O)c1ccc(/C=C/c2ccccc2)cc1 | 68.3%
18 | CCOC(=O)c1c(C(F)(F)F)n([O-])c2ccc(OC)cc2[n+]1=O | -25.9% (active)
